Measured values as given in PubChem BioAssay (EPA / NIEHS).
Inconclusive results are not listed. Active and inactive are the calls of the source. Rule for the calls, unless noted: active = hit-call score of the fitted dose curve at least 0.9, where 1 is the maximum; inactive = score below 0.9.

Legend:
[1] = CCTE_Harrill_HTTr_Viability_MCF7: CCTE's 6-hour Cell Viability Assessment for the High-Throughput Transcriptomics (HTTr) Platform, in MCF-7 cells cultured in DMEM + 10% fetal bovine serum, Harrill Lab (AID 2284010)
How it was run: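 MCF-7 cells in DMEM + 10% FBS, 384-well, exposed 6 h to an eight-point dilution series. Membrane integrity scored by high-content imaging of propidium iodide exclusion; bidirectional fit versus DMSO.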

[2] = CCTE_Harrill_HTTr_Apoptosis_MCF7: CCTE's 6-hour Apoptosis Assessment for the High-Throughput Transcriptomics (HTTr) Platform, in MCF-7 cells cultured in DMEM + 10% fetal bovine serum, Harrill Lab (AID 2284011)
How it was run: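 Apoptosis in MCF-7 cells grown in DMEM with 10% fetal bovine serum was scored after a six hour exposure by high content imaging of caspase-3/7 activation (CellEvent Caspase 3/7 Green), with DMSO serving as negative control and baseline.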

[3] = CCTE_Harrill_HTTr_CellCount_MCF7: CCTE's Cell Proliferation Assessment for the High-Throughput Transcriptomics (HTTr) Platform, Harrill Lab (AID 2284012; active = hit-call score of the fitted dose curve at least 0.9, where 1 is the maximum;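 note: cells exposed to compound for six hours; intended direction is loss of nuclei count meaning fewer cells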)
How it was run: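 MCF7 cells exposed 6 hours to an eight-point dilution series; Hoechst-stained nuclei counted by high-content imaging. Bidirectional curve fitting against DMSO baseline.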

Measured: outcome

NC[C@H](O)c1ccc(O)c(O)c1
inactive: [1] | [2] | [3]
